Data from PubChem BioAssay (NCATS).
Inconclusive results are not listed. Active and inactive are the calls of the source. The call rests on the fitted dose curve; in most records, active means well fitted inhibition curve with a large enough effect; inconclusive means small, poorly fitted or top-dose-only effect; inactive means no such curve, though single readings can be large or run the other way.

assay: BET inhibitor-based combinations targeting novel dependencies in MECOM-rearranged (r) AML: SET-2 cell line (AID 2202231); conditions: SET-2 AML cells viability, CellTiter-Glo luminescence, 48 h; viability: active compounds read low, series mostly up to about 46 µM; further: nearly all actives have a fitted effect of over 35% in size
Description: Ecotropic viral insertion site 1 (EVI1) is located on chromosome 3q26.2 as part of the MECOM (MDS and EVI1 complex) locus. Under normal hematopoiesis, EVI1 is a regulator of hematopoietic stem cell maintenance and self-renewal and EVI1 levels decrease as the cells differentiate. In approximately 5-10% of de novo acute myeloid leukemia (AML) EVI1 is aberrantly expressed, including Chromosomal inv(3)(q21;q26.2) or t(3;3)(q21;q26.2) alterations (MECOM-r) that account for about 50% of AML with EVI1 overexpression 31. AMLs with high levels of EVI1 have a poor prognosis and an overall survival time averaging between 10-14 months. EVI1 overexpression confers resistance in leukemia cells, highlighting the need to develop new targeted therapies for EVI1 overexpressing AMLs.
Here, we performed an unbiased chemical drug screening by evaluating the single agent activity of a collection of 2,480 oncology-focused, approved and investigational drugs (NCATS Mechanism Interrogation Plates, MIPE v5.0) against a panel of seven AML cell lines. These included four MECOM-r cell-lines (AML-191, AML-194, UCSD-AML1 and HNT-34) and three non-MECOM-r AMLs (MV4-11, OCI-AML3 and SET-2). Exploiting the mechanistic redundancy built in the library, we identified target-level sensitivities in MECOM-r AML cells and relative activity as compared to other AML subtypes.
A collection of 2480 mechanistically annotated dugs (MIPE v5.0) was used to screen four 3q26.2 rearranged AML cell lines and three non-3q26.2 rearranged AML cell lines. This library purposely exploits redundancy by including multiple inhibitors of key onco-targets, while simultaneously encompassing mechanistic diversity, targeting more than 800 distinct mechanisms of action. Briefly, cells were seeded in 5 uL of growth media using a Multidrop Combi dispenser into 1536 well white polystyrene tissue culture treated plates (Corning) at a density of 500cells/well. For each cell-line, for each of the 2480 drugs in MIPE v5.0 library, an 11-point dose curve was generated via a 1536 pin-tool. Plates were incubated for 48 hr at standard incubator conditions, covered by a stainless steel gasketed lid to prevent evaporation. Cell viability was determined by luminescence based, Cell Titer Glo assay (Promega). In detail, 3 uL of Cell Titer Glo were added to each well and plates were incubated at room temperature for 15 min with a stainless-steel lid in place. Luminescence readings were taken using a Viewlux (PerkinElmer) with a 2 s exposure time per plate. Compound dose-response curves were normalized to DMSO and empty well controls on each plate. Quantitative drug activity data from dose-response curves was determined utilizing area Under the Curve (AUC) and Z-transformed AUC (Z-AUC, a mean-centering transformation applied to each individual cell-line screened).
Potency means the concentration at half of the fitted maximal effect.

| SMILES | viability | Potency |
| --- | --- | --- |
| Cc1cc2c(s1)Nc1ccccc1N=C2N1CCN(C)CC1 | 111% (inactive) | – |
| O=C(Nc1c(Cl)cncc1Cl)c1ccc(OC(F)F)c(OCC2CC2)c1 | 98.8% (inactive) | – |
| OC[C@H]1O[C@@H](n2cnc3c2NC=NC[C@H]3O)C[C@@H]1O | 108% (inactive) | – |
| Cc1c(C(=O)N2CCOc3ccc(-c4ccc(N)nc4)cc3C2)ccc(S(C)(=O)=O)c1F | – | 13.2 µM (active) |
| CC(C)CNc1ccnc(NCc2csc(-c3ccccc3)n2)n1 | – | 11.8 µM (active) |
| CC[C@@H](C)Nc1cc(C(=O)NC2CC3CC[C@@H](C2)N3c2ccc(C(=O)C3CC3)cn2)c(C)cc1C(N)=O (stereo not given in full) | – | 0.132 µM (active) |
| Clc1ccc(Nc2nnc(Cc3ccncc3)c3ccccc23)cc1 | 91.3% (inactive) | – |
| Cc1cnc(Nc2ccc(OCCN3CCCC3)cc2)nc1Nc1cccc(S(=O)(=O)NC(C)(C)C)c1 | – | 4.68 µM (active) |
| CC(C)C[C@H](NC(=O)CNC(=O)c1cc(Cl)ccc1Cl)B(O)O | – | 0.105 µM (active) |
| COc1cc(C(=O)NS(=O)(=O)c2ccccc2C)ccc1Cc1cn(C)c2ccc(NC(=O)OC3CCCC3)cc12 | 119% (inactive) | – |
| Clc1cc2c(NC3CCCC3)nnc(-c3ccncc3)c2cc1Cl | 112% (inactive) | – |
| NC(=O)[C@H]1CCS[C@@H]2C[C@]3(CCCN3C(=O)Cc3ccc(NC(=O)COc4ccc(Cl)cc4Cl)cc3)C(=O)N12 | – | 14.8 µM (active) |
| Cn1cnc2c(F)c(Nc3ccc(Br)cc3Cl)c(C(=O)NOCCO)cc21 | 95.4% (inactive) | – |
| CC(C)[C@H](CO)Nc1nc(Nc2ccc(C(=O)O)c(Cl)c2)c2ncn(C(C)C)c2n1 | 109% (inactive) | – |
| C[C@H](NC(=O)c1sccc1OCc1ccc(Cl)cc1)c1ccccc1 | – | 16.6 µM (active) |
| COC(=O)[C@H](c1ccccc1Cl)N1CCc2sccc2C1 | 110% (inactive) | – |
| C[C@H](NC(=O)Cc1cc(F)cc(F)c1)C(=O)N[C@H](C(=O)OC(C)(C)C)c1ccccc1 | 118% (inactive) | – |
| Cc1cncc2cccc(S(=O)(=O)N3CCCN(C(=O)CN)C[C@@H]3C)c12 | 91.2% (inactive) | – |
| Cc1cccc(-c2[nH]ncc2-c2ccc3ncccc3n2)n1 | 105% (inactive) | – |
| O=C(c1c(F)ccc(NS(=O)(=O)N2CC[C@@H](F)C2)c1F)c1c[nH]c2ncc(-c3cnc(C4CC4)nc3)cc12 | – | 16.6 µM (active) |

| SMILES | viability | Potency |
| --- | --- | --- |
| CC(C)(C)NCC(O)c1ccc(O)c(CO)c1 (stereo not given) | 115% (inactive) | – |
| CC(C)C[C@@H](N)[C@H](O)C(=O)N[C@H](C(=O)N[C@H](C(=O)N[C@@H](CC(=O)O)C(=O)O)C(C)C)C(C)C | 110% (inactive) | – |
| O=C(CN1C(=O)C2(CCCC2)NC[C@H]1c1cc(F)cc(F)c1)Nc1ccc2c(c1)C[C@@]1(C2)C(=O)Nc2ncccc21 | 98.8% (inactive) | – |
| C=C(C)[C@@H]1CC[C@]2(C)CC[C@]3(C)[C@H](CC[C@@H]4[C@@]5(C)CC[C@H](O)C(C)(C)[C@H]5CC[C@]43C)[C@@H]12 | 117% (inactive) | – |
| CN1c2cc(O)c(N=NC(N)=O)cc2CC1S(=O)(=O)O (stereo not given) | 89.9% (inactive) | – |
| Cn1c(=O)c2c(ncn2C)n(C)c1=O | 97.8% (inactive) | – |
| O=Nc1c(-c2c(O)[nH]c3cc(Br)ccc23)[nH]c2ccccc12 | – | 5.25 µM (active) |
| COc1nc(-c2ccc3c(c2)OCO3)n(-c2ccc(NC(=O)CSc3ccccc3)cc2)n1 | 97.5% (inactive) | – |
| CCC1(c2ccccc2)C(=O)NCNC1=O | 109% (inactive) | – |
| CC(C)C(C)C=CC(C)C1CCC2C3=CC=C4CC(O)CCC4(C)C3CCC21C (stereo not given) | 121% (inactive) | – |
| O=C(O)[C@@H](c1ccc(OCc2ccc3ccccc3n2)cc1)C1CCCC1 | 99.7% (inactive) | – |
| COc1cc2c(cc1OCCCN1CCCC1)N=C(N)C21CCC1 | 106% (inactive) | – |
| CCC1(C)CC(=O)NC1=O (stereo not given) | 115% (inactive) | – |
| COc1cc2c(N3CCN(C(=O)Nc4ccc(OC(C)C)cc4)CC3)ncnc2cc1OCCCN1CCCCC1 | 95.3% (inactive) | – |
| CCOc1cc(N2CCC(O)CC2)ccc1Nc1ncc2c(n1)N(C)c1ccccc1C(=O)N2C | – | 14.8 µM (active) |
| COc1cc(C(C)C)c(Oc2cnc(NC(CO)CO)nc2N)cc1I | 99.2% (inactive) | – |
| COc1ccc(-n2c(SCCCN3C(=O)c4cccc5cccc(c45)C3=O)nnc2-c2ccncc2)cc1 | 102% (inactive) | – |
| CN(C)CC(C)(C)CNc1nn2c(-c3ccccc3)nnc2cc1C1CCC1 | 113% (inactive) | – |
| O=C(CCCc1ccc2cccnc2n1)NCc1cc(-c2ccc(F)c(C(F)(F)F)c2)no1 | 106% (inactive) | – |
| C/C=C/C(=O)N(CC)c1ccccc1C | 107% (inactive) | – |
